Structures are written as SMILES. Among all 190,000 compounds or so, about 810 (0.43%) were called active. Only a selection was taken, and actives are over-represented in it overall. Unmarked numbers belong to inactive results. No stated cut-off is given here; in the data, active means inhibition above about 50%; inactive means the rest.

Our source for the inhibition values is PubChem BioAssay AID1209 (Sanford-Burnham Center for Chemical Genomics, 2008).

For the assay, the target named is Mannose-6-phosphate isomerase (Homo sapiens) (UniProt P34949). The experiment in a line: MPI enzyme activity inhibition – biochemical, fluorescence intensity, coupled assay, primary screen (AID 1209).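 Further: plate controls were DMSO vehicle for no effect and wells lacking substrate for full effect.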 The note with it: purified PMI enzyme, at 20 µM, hits give high values.
Sequence of Mannose-6-phosphate isomerase (Homo sapiens) (P34949 whole entry, looked up): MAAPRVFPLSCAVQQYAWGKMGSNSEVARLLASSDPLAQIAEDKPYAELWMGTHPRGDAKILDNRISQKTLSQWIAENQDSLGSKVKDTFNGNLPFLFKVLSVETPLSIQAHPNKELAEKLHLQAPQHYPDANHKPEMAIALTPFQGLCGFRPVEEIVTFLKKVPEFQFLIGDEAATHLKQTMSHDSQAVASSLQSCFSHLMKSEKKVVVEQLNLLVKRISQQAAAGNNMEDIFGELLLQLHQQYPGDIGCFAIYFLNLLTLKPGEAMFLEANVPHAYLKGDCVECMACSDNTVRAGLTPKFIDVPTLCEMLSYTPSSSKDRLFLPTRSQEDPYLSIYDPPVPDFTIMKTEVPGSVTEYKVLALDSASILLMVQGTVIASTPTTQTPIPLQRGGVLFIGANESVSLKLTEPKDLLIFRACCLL
The inhibition is the drop in the measured response relative to a control, in per cent. For `CC(=O)Nc1ccc(C(=S)NCc2ccco2)cc1`, the inhibition was 9.7%. On to `Oc1c(C(c2ccccc2)N2CCCCC2)sc2ncnn12` (centres undefined), for which the inhibition was -8.5%. For the compound `CCN(CCNC(=O)C1CCN(S(=O)(=O)c2cccc3cccnc23)CC1)c1ccccc1`, the inhibition is 8.4%. Next, `COc1ccc2c(c1)-c1nc(N)sc1CC2`: 73.3% (active).

As for `CNC[C@H](O)c1cccc(O)c1`, the inhibition is -1.6%. For the compound `CCCCn1c(SCC(=O)NCc2cccs2)nc2c1c(=O)n(C)c(=O)n2C`, the inhibition was 9%.

For `O=C(Nc1ccc(F)cc1)c1ccc(Cn2cnnn2)cc1`, the inhibition is -9.3%. Next, `COc1ccccc1NS(=O)(=O)c1cc(N)ccc1N1CCCCC1`: 67.5% (active).

Turning to `[O-][N+]1=c2ccc(Nc3ccccc3)cc2=NC12CCCCC2`, the inhibition is 79.7% (active). For `C/C(=C\C(=O)Nc1nccs1)c1ccccc1` the value was 9.8%. Regarding `CCOC(=O)c1c(N)sc(N)c1C(=O)OCC`, the inhibition was 60.1% (active). For `Cc1cc(C)nc(NC(=O)c2c(-c3c(Cl)cccc3Cl)noc2C)n1` the value was 9.1%; for `O=C(NNC(=O)c1sccc1-n1cccc1)c1ccc(F)cc1`, 0.7%; for `COc1ccc(OCc2nnc(SCC(=O)O)n2N)cc1`, 4.6%. As for `Cc1ccc(NCCC(=O)c2cccc([N+](=O)[O-])c2)cc1`, the inhibition is 43.5%. For `CCn1ncc(C2=NOC(C(=O)Nc3cccc(O)c3)C2)c1C` (centres undefined) the value was -18.7%; for `Nc1ccc(-c2ccc(N)c([N+](=O)[O-])c2)cc1[N+](=O)[O-]`, -6.5%. Next, `C=CCOC(=O)C1=C(C)NC(SCC(=O)NC(=O)OCC)=C(C#N)C1c1cccnc1` (centres undefined): -29.7%; `CC(=O)c1cnn(-c2cc(Oc3cccc(C)c3)ncn2)c1C`: 16.6%. As to `Cc1ccc2[nH]c(=O)c(CN(CC3CCCO3)C(=S)NCc3ccco3)cc2c1` (centres undefined), the inhibition was 17.8%. Turning to `CC1CCCC2(C1)NC(=S)c1c(sc3c1CCCC3)N2` (centres undefined), the inhibition was 74.4% (active). For `CC(C(=O)Nc1nc2ccccc2s1)n1cc([N+](=O)[O-])cn1` (centres undefined) the value was 11.5%; for `COc1ccc(N2CSC3=C(C#N)C(c4ccc(OC)c(OC)c4)CC(=O)N3C2)c(OC)c1` (centres undefined), 39.1%; for `CCOCc1nnc(NC(=O)CSc2ccccc2)s1`, 6.1%.

For `Cc1cc2c(cc1C)CSC(c1c(O)ccc3ccccc13)SC2`, the inhibition is 21.9%.

Regarding `NC(=O)c1c(-c2cccs2)csc1N`, the inhibition is 34.2%. For `COc1ccc2c(c1)CCc1sc(NC(=O)c3ccc(C)cc3)nc1-2`, the inhibition is 19.4%. Next, `CCNc1nc2[nH]c(=O)c3c(c2s1)OC(N)=C(C#N)C3c1ccc(C)cc1` (centres undefined): 54.6% (active); `O=Cc1cn(-c2ccc(F)cc2)c2ccccc12`: 4.3%; `CCOC(=O)Cc1csc(NC(=O)c2c(-c3ccccc3)noc2C)n1`: 2.9%. Next, `COc1ccc(NC(C)=O)cc1NC(C)C(=O)Nc1ccc(F)c(F)c1F` (centres undefined): 13.6%; `CC(=O)c1ccc(NC(=S)N2CCN(c3cccc(Cl)c3)CC2)cc1`: -6.5%; `O=C(O)c1cc2c(ccc3ccccc32)o1`: 4.1%. Regarding `Cc1noc(C)c1COc1ccc(C(=O)OCC(=O)NCc2ccccc2Cl)cc1`, the inhibition was 22.4%.

Turning to `Cc1ccc(-n2[nH]c(C)c(C=Nc3ccc4[nH]c(=O)[nH]c4c3)c2=O)cc1`, the inhibition was 16.2%. For `O=C(NC(Nc1ncccn1)C(=O)c1ccccc1)c1ccccc1` (centres undefined), the inhibition was -2%. In the case of `CC(C)N1CCC2(CC1)N=C(c1ccc3c(c1)OCO3)CC(c1cc(Cl)ccc1O)N2` (centres undefined), the inhibition was 23.4%. Regarding `O=S(=O)(c1cccs1)N1CCN(c2ccccn2)CC1`, the inhibition was 5.9%.

With `O=C(NC1CC1)c1sc2cc([N+](=O)[O-])ccc2c1Cl`, the inhibition was 1.4%. In the case of `CC1(C)Cc2nc3sc4c(=O)n(Cc5ccccc5)cnc4c3cc2CS1`, the inhibition is -8.6%.

Turning to `CCOC(=O)c1c(C)n(C)c2cc(OCCN(CC)CC)ccc12`, the inhibition was 10.9%.

Regarding `Clc1cccc(Cl)c1NC1=NCCN1`, the inhibition is -30.9%. For `Cc1nccn1CC(=O)N/N=C/c1cccc(O)c1`, the inhibition is 7.9%. `COc1cc(/C=N/Nc2ccccn2)ccc1OCC(C)C`: the inhibition was -6.3%. Consider `O=C(COC(=O)c1cc(Cl)cc(Cl)c1)NCCN1C(=O)CSC1=O`, for which the inhibition is 55.7% (active). As to `C=CCN1C(=O)S/C(=C/c2ccc(Sc3nc4ccccc4[nH]3)o2)C1=O`, the inhibition is 44.5%. Take `CC(=O)/C(CN1CCCCC1)=N\O`: the inhibition is -6.1%. Next, `O=C(CCN1CCN(c2ccccc2)CC1)N/N=C/c1ccc(O)c(O)c1O`: 57.4% (active); `Cc1ccccc1NC(=S)Nc1cccc2cnccc12`: 60.5% (active). With `COc1ccc2c(c1)CC/C2=N\OC(=O)c1ccccc1C`, the inhibition is -5%.

Regarding `O=C(NCc1ccco1)c1cccc(Nc2nc3ccc(Br)cc3[nH]2)c1`, the inhibition is 22%. Next, `c1ccc2sc(NCC3CCCO3)nc2c1` (centres undefined): -11.7%. On to `Fc1ccc(-c2cc(C(F)(F)F)n3ncnc3n2)cc1`, for which the inhibition is -18.4%.

For the compound `COC(=O)c1ccc2c(c1)C(C)(C)C(/C=C/c1ccc(O)cc1)=[N+]2C`, the inhibition is 72% (active).

Turning to `COC(=O)C1=C(N)Oc2cc(C)n(C)c(=O)c2C1c1ccc(Cl)cc1` (centres undefined), the inhibition is 1.3%.

As for `COC(=O)CN(c1ccc(Cl)cc1C)S(C)(=O)=O`, the inhibition was 1.2%.

With `COc1cc(N=C2C(=O)N3c4c(cccc42)C(C)=CC3(C)C)cc(OC)c1`, the inhibition is 34.1%. Next, `CCOC(=O)C(C)n1cnc2c(nnn2-c2ccc(OC)cc2)c1=O` (centres undefined): -2.7%; `COc1cc(CNc2ccc(N3CCCC3)cc2)cc(Cl)c1OC`: 76.9% (active). For `CS(=O)(=O)N(CC(=O)NCC1CCCO1)c1cccc([N+](=O)[O-])c1` (centres undefined) the value was -8.6%; for `O=C(N/N=C/c1ccc(N2CCOCC2)o1)c1cccc(F)c1`, -2.7%; for `CCN(CC)CCCn1c(C)cc2c(c1=O)C(c1cc(OC)c(OC)cc1OC)C(C#N)=C(N)O2` (centres undefined), -0.8%.

For `NC(=O)C1CCN(C(=S)c2ccc(-c3ccc(Br)cc3)o2)CC1`, the inhibition was -10%. Turning to `Cc1ccc(S(=O)(=O)N/N=C/c2ccc(OS(=O)(=O)c3ccc(C)c([N+](=O)[O-])c3)cc2)cc1`, the inhibition is 1.6%. For `Cc1ccc(N2C(=O)[C@@H]3[C@H](C2=O)C2c4ccccc4C=CN2[C@@H]3C(=O)c2ccco2)c(C)c1` (some centres undefined), the inhibition is -31.4%.

On to `O=C(O)c1csc(Cc2ccccc2)n1`, for which the inhibition is -2.4%. For `O=S1(=O)NC(=NCCc2ccccn2)c2ccccc21` the value was -7.8%; for `CC(=O)c1cc2c(O)c(O)ccc2o1`, 81.1% (active). Consider `Cc1ncc(CO)c(/C=N/NC(=O)c2ccc(O)cc2)c1O`, for which the inhibition is 3.5%. For the compound `O=C(Nc1cc(S(=O)(=O)N2CCOCC2)ccc1N1CCCC1)c1ccc2c(c1)S(=O)(=O)c1ccccc1C2=O`, the inhibition is 61% (active).

For `Cc1oc2c(c1C(=O)N1CCC(C)CC1)C(=O)c1ccccc1C2=O`, the inhibition was 1.3%. On to `CC1=NN(c2ccccc2)C(=O)/C1=C/C=C/c1ccc(N(C)C)cc1`, for which the inhibition is 14.6%. As for `COc1ccc(N2CCC(CNC(=O)Nc3ccc(Cl)cc3)C2)cc1` (centres undefined), the inhibition was 37%. With `CC(/C=N/NC(=O)CSc1nc(C)cc(C)n1)=C\c1ccccc1`, the inhibition was 16.1%. For the compound `CC(=O)c1ccc(N(C(=O)c2ccco2)C(C(=O)NC2CCCC2)c2ccc(N3CCOCC3)cc2)cc1` (centres undefined), the inhibition was 6.3%.

As to `CC(C(=O)Nc1ccccc1C(=O)O)n1c(C(F)(F)F)nc2ccccc21` (centres undefined), the inhibition is 1.2%.

Regarding `O=C(COC(=O)Cc1ccc(Br)cc1)NC1CCCCC1`, the inhibition is -3.4%.

As for `CCn1c(SCC(=O)N/N=C/c2ccc(O)c(OC)c2)nc2ccccc21`, the inhibition was 61.7% (active). With `COc1ccccc1NC(=O)c1ccc(NC(=O)COC(=O)C2CCCCC2)cc1`, the inhibition is 10.6%.

As to `Cc1ccc(SCc2cn3cccnc3n2)cc1`, the inhibition is 12.5%.

Consider `Oc1c(Br)cc(C2N=C(c3ccccc3Cl)NO2)cc1Br` (centres undefined), for which the inhibition is 0.3%. Regarding `COc1ccc(N(C)C(=O)Nc2ccc3nsnc3c2)cc1`, the inhibition was 58.7% (active). Take `COc1ccccc1OCC(=O)Nc1ccc(O)cc1C(=O)O`: the inhibition is -4%. Next, `CN=c1scc(C)n1/N=C/c1ccc(O)cc1O`: -4%. Next, `Cc1ccc2c(c1)CCCN2C(=O)c1ccco1`: 0.8%; `COc1ccc(S(=O)(=O)Nc2cc(Sc3ncn[nH]3)c(O)c3ccccc23)cc1`: 98.7% (active).

Consider `COc1cc(C(=S)N2CCCC2)ccc1O`, for which the inhibition was -0.7%.

As for `CCCC(=O)N(c1ccc2oc(=O)sc2c1)S(=O)(=O)c1cccs1`, the inhibition is 3.6%. For the compound `CC[n+]1ccc(/C=C2\Sc3ccccc3N2CCCS(=O)(=O)[O-])c2ccccc21`, the inhibition was 8.2%. As to `O=C(CCCc1nc2ccccc2s1)Nc1ccccc1`, the inhibition is -15.5%. Next, `COc1ccc2c(c1)-c1nc(NC(=O)c3ccco3)sc1CC2`: 23.9%; `COc1ccc(C(=S)N2CCN(c3cccc(Cl)c3)CC2)c(OC)c1`: 20.6%. With `Cc1ccccc1N(CC(=O)Nc1ccccc1C(=O)NCc1ccco1)S(=O)(=O)c1ccccc1`, the inhibition was -11.7%. `CN1C(=O)/C(=C/C=C2\SCCN2C)N(C)C1=S`: the inhibition is 45.3%. On to `CCOC(=O)C1CCN(Cc2ccc(O)c3ncccc23)CC1`, for which the inhibition is 67% (active). Next, `Cc1nn(C2CCS(=O)(=O)C2)c(Cl)c1/C=C/C(=O)OCC(=O)Nc1ccccc1[N+](=O)[O-]` (centres undefined): 18.2%; `CC(C)OC(=O)c1cccc(C(=O)O)n1`: 21.8%; `COc1ccc(NC(=O)c2ccc3c(c2)NC(=O)CS3)cc1S(=O)(=O)Nc1ccc(Br)cc1`: 54.5% (active). With `O=C(Nc1ccc(Br)cc1)c1ccccc1CC[N+](=O)[O-]`, the inhibition is 17.3%. As to `N#Cc1ccc(N=c2ssnc2Cl)cc1`, the inhibition is 81.2% (active). On to `COc1ccc(N2C(=O)CC(Sc3ncn[nH]3)C2=O)c(OC)c1` (centres undefined), for which the inhibition is 73.4% (active). As for `Oc1ccc(-c2csc(Nc3ncccn3)n2)cc1`, the inhibition was -4.9%. Next, `Cc1cc(NC(=O)CSc2nnc(NC(=O)C3CC(=O)N(c4ccccc4)C3)s2)no1` (centres undefined): -9.8%; `CCn1c(C)nc2cc(C(=O)N/N=C/c3ccccc3C)ccc21`: -4.6%.
